# Source: PubChem BioAssay AID1244 (Sanford-Burnham Center for Chemical Genomics, 2008)
# A number with no mark means an inactive call. Calls of active or inactive are those of the source. How the calls were made is not given here.
# Assay: displacers of FITC-Bim-BH3 from Bcl-B – biochemical, fluorescence polarization, Bim-BH3 peptide, counter-screen for TR3-derived Bcl-B inhibitor project, dose response (AID 1244)
# Details: Bcl-B/FITC-Bim-BH3 peptide binding
row,SMILES,EC50
1,Cc1ccc(C)n1-c1ccc(Br)cc1C(=O)O,0.48 µM (active)
2,Cc1cc(C)nc(/N=C(/N)Nc2cccc(N)c2)n1,> 25 µM
